Test results published in the supplement of paper PMC6555819.

How the values were obtained:
Assay in all cases: PBM binding z-score (relative to random genomic background probes); higher = stronger binding; sequences stand for … in GC…GCGATTGACAGCGTAGAATGAAGG
[1] = system: RARb homodimer (NR concentration 270 nM)
In short: (§1)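 The probes on custom Agilent 4×180K protein-binding microarrays were double-stranded, with 34-nt variable regions bearing direct-repeat seeds, single-nucleotide variants, half-site ablations and random human genomic background sequences. Incubation lasted 1 h with ligand-free nuclear receptor dimers in PBS pH 7.4, 2% milk, 0.02% Triton X-100, 1 mM DTT, 0.2 mg/mL BSA and 0.4 mg/ml salmon testes DNA. Antibodies against each partner (one per run) detected bound dimers, and fluorescence scans were regression-normalized. Binding z-scores take the random background probes as reference.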

[2] = system: RARg:RXRa (NR concentration 270 nM, RXRa partner concentration 90 nM)
In short: as §1

[3] = system: RARg homodimer (NR concentration 270 nM)
In short: as §1

[4] = system: RXRa DBDmut IVT, anti-RXR (DBD mutation: RXRa K156A/R161A, NR concentration 90 nM)
In short: as §1

[5] = system: RXRa homodimer (NR concentration 180 nM)
In short: as §1

[6] = system: THRa:RXRa (NR concentration 90 nM, RXRa partner concentration 90 nM)
In short: as §1

[7] = system: THRa homodimer (NR concentration 90 nM)
In short: as §1

[8] = system: VDR:RXRa (NR concentration 270 nM, RXRa partner concentration 90 nM)
In short: as §1

[9] = system: VDR homodimer (NR concentration 270 nM)
In short: as §1

Row | Sequence | PBM binding z-score [1] | PBM binding z-score [2] | PBM binding z-score [3] | PBM binding z-score [4] | PBM binding z-score [5] | PBM binding z-score [6] | PBM binding z-score [7] | PBM binding z-score [8] | PBM binding z-score [9]
1 | AGTCAAAGTTCAGGACGAGGTAGCGTAAAGCACG | 2.76 | 4.44 | 4.55 | 2.81 | 2.93 | 2.9 | 0.672 | 2.43 | 2.05
2 | ATAACGAGGGCACGCTGAGTTGATAGCAGAGTAG | 1.27 | 1.72 | 2.4 | 1.64 | 1.46 | 2.07 | 0.209 | – | 2.05
3 | TCTTGTAGTTCAAGCAGGTTAAGAAAGCCTGAGT | 1.48 | 1.44 | 1.65 | 2.37 | 1.47 | 1.63 | -0.0988 | 3.32 | 2.02
4 | TCTATTAGTTGATTAGGGCAACGGAAACAGCGGA | 0.377 | 0.729 | 0.882 | 0.972 | 0.448 | 0.578 | 0.239 | 0.621 | 0.264
5 | AGTCAAAGTTCACTAGGTAACATAAGATTCAGCT | 3.84 | 4.96 | 5.9 | 4.29 | 3.76 | 2.08 | 0.138 | 4.14 | 4.22
6 | TCATATAGGTAAACAGGTGGAAGTCCGTAAGTTA | 0.247 | 0.462 | 0.0474 | 1.38 | 0.624 | 0.188 | 0.00908 | 0.7 | 0.154
7 | CATACAGGGTCAGCTAGCCCAGAGTAGGGACGGC | 3.08 | 4.59 | 4.82 | 1.69 | 4.46 | 2.82 | 0.68 | 2.52 | 0.999
8 | TCCAGTAGGTTAGTCGGGGCATTCAGCCAACATA | 0.924 | 0.125 | 0.158 | 1.18 | 0.345 | 1.19 | 0.383 | 2.47 | 0.673
9 | TCGAGTAGGTTACCAATGGGCCATTCAGCTTTCT | 0.543 | 0.598 | 0.337 | 0.37 | 0.688 | 0.184 | -0.731 | 0.0845 | -0.805
10 | AGAATGAGGTTACCAAATATCAGGGAAACGCTTG | 0.779 | 1.91 | 1.86 | 1.24 | 2.52 | 2.67 | 0.824 | 1.34 | 0.512
11 | GCTAGCCGGCCATTTGGGTCACTCAATGACGGGC | 1.75 | 0.912 | 1.1 | -0.739 | 0.725 | 1.62 | 0.719 | 0.203 | 0.157
12 | ACTAGCAGGCCAAGTTTGGGTCACTCAGACAAAG | 2.13 | 2.11 | 1.41 | 0.0571 | 0.7 | 2.33 | 0.94 | 0.43 | 0.117
13 | CGACAAAGTTCAACTAAGGTAACGTAAAGCACGC | 4.21 | 5.63 | 6.69 | 4.18 | 4.41 | 5.06 | 1.57 | 4.67 | 3.79
14 | CGTCCAATGTCAAGGTCAGTGAAAGAGACTCGAA | 3.45 | 3.38 | 4.06 | 1.1 | 2.22 | 2.91 | 2.18 | 2.08 | 1.57
15 | CGTCCAAGGTCAGCAGGTCAGTGTAAGCGACGTG | 5.08 | 6.34 | 6.61 | 2.55 | 4.93 | 4.01 | 2.46 | – | 2.01
16 | CCTTACGGGTCACTCCAGGGTATAGCATCGGAGT | 2.55 | 4.23 | 4.17 | 0.964 | 4.2 | 4.35 | -0.222 | 3.25 | 0.88
17 | CGTGCTAGGTCAATGGTCAGCTAAAGCAGCTCGC | 2.95 | 3.8 | 4.95 | 1.67 | 2.31 | 2.23 | 0.655 | 0.97 | 0.301
18 | CGTCCAAGGTCAAAGGTTAGTGAAGAGATGACGG | 4.34 | 7.04 | 6.48 | 3.99 | 8.4 | 4.33 | 2.53 | 5.39 | 3.02
19 | GCTAGCAGGCGATTTGGGTCACTCAATGACGGGC | 1.23 | 0.467 | 0.586 | -0.454 | 0.643 | 1.91 | 0.374 | -0.205 | -0.295
20 | TCTTGCAGATCAAGCAGGTTAAGAAAGCCTGAGT | -0.292 | -0.332 | -0.629 | 0.253 | -0.0969 | 0.0949 | -0.484 | 0.157 | -0.141
21 | ATATCAAGGTGATCGTGAGGTCGTTGATACTAAC | 1.5 | 2.42 | 1.24 | 0.829 | 1.61 | 3.46 | 2.27 | 3.33 | 2.79
22 | TCATATAGGTACTACAGGTGAAAGTCGGCATCTA | 0.25 | 0.654 | 0.428 | 1.33 | 0.935 | 0.692 | -0.00751 | 0.876 | 0.023
23 | CCTTACGGGTCACAAGGTTATAGCACGACGAGCG | 3.71 | 5.7 | 4.75 | 1.18 | 6.05 | 3.26 | 0.935 | 4.37 | 1.54
24 | GTCCCAAGGTGAATAGGTCGTTGATGAGTAGGCG | 2.13 | 2.88 | 1.42 | -0.179 | 1.67 | 2.06 | 0.76 | 0.855 | 0.582
25 | ACTAGCAGGCCAATTTTGGGTCACTCAAACAAAG | 2.11 | 1.59 | 1.25 | -0.264 | 0.898 | 2.34 | 1.24 | 0.456 | -0.032
26 | AGTCAAAGTTCCGGACGAGGTAACGTAAAGCACG | 0.173 | 0.181 | 0.277 | -0.303 | 0.201 | 1.62 | 0.886 | -0.357 | -0.0573
